Laboratory results taken from PubChem BioAssay (Tox21).
Where “and” joins values, the source holds several entries; their conditions need not be identical. Equal values may be shown once. Some compounds were tested as several samples or in several runs, with calls that do not always agree. Calls of active or inactive are those of the source. Unless noted, calls follow the shape of the dose curve; as a rule, active = well fitted curve in the direction sought with a large enough effect in the repeat runs; inconclusive = weak or mixed curves; inactive = no such curve, though single readings can be large; an effect the other way counts as inactive or inconclusive.

What was measured:
[1] = qHTS assay to identify small molecule antagonists of the glucocorticoid receptor (GR) signaling pathway - cell viability counter screen (AID 720693); also: nearly all actives have a fitted effect of over 55% in size; also: potency is read from the fitted curve at half-maximal effect
[2] = qHTS assay for identifying genotoxic compounds that show differential cytotoxicity against isogenic chicken DT40 cell lines with known DNA damage response pathways - wild type cell line (AID 743012); also: nearly all actives have a fitted effect of over 60% in size; also: potency is read from the fitted curve at half-maximal effect
Method in brief: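 Parental DNA repair-proficient DT40 cells, 300 per well, were pre-incubated ~0.5 h at 37 C/5% CO2, pin-dosed with compounds in DMSO, then incubated 40 h. Viability was read as CellTiter-Glo luminescence after 30 min at room temperature.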

[3] = qHTS assay for identifying genotoxic compounds that show differential cytotoxicity against isogenic chicken DT40 cell lines with known DNA damage response pathways - Rev3 mutant cell line (AID 743014); also: nearly all actives have a fitted effect of over 55% in size; also: potency is read from the fitted curve at half-maximal effect
[4] = qHTS assay to identify small molecule antagonists of the androgen receptor (AR) signaling pathway - cell viability counter screen (AID 743033; also: nearly all actives have a fitted effect of over 45% in size; also: potency is read from the fitted curve at half-maximal effect)
[5] = qHTS assay to identify small molecule antagonists of the androgen receptor (AR) signaling pathway using the MDA cell line - cell viability counter screen (AID 743041; also: nearly all actives have a fitted effect of over 45% in size; also: potency is read from the fitted curve at half-maximal effect)
Method in brief: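 Viability counter screen run alongside the AR antagonist reporter: cells seeded 5 h before compound, R1881 added, 16 h incubation at 37C without CO2, fluorescent CellTiter-Fluor signal quantified.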

[6] = qHTS assay to identify small molecule antagonists of the thyroid receptor (TR) signaling pathway - cell viability counter screen (AID 743064); also: nearly all actives have a fitted effect of over 50% in size; also: potency is read from the fitted curve at half-maximal effect
Method in brief: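 Same-well viability check: GH3.TRE-Luc cells stimulated with 1 nM T3 alongside test compound for 23.5 h, followed by CellTiter-Fluor fluorescence.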

[7] = qHTS assay to identify small molecule antagonists of the thyroid receptor (TR) signaling pathway (AID 743065); also: nearly all actives have a fitted effect of over 55% in size; also: potency is read from the fitted curve at half-maximal effect
Method in brief: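 GH3.TRE-Luc rat pituitary cells carrying two TR response elements driving luciferase were plated for 4 h, given compound plus 1 nM T3 (final), and incubated 23.5 h at 37 C. ONE-Glo luminescence measured reporter inhibition; CellTiter-Fluor fluorescence tracked cytotoxicity.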

[8] = system: thyroid hormone receptor (rat, GH3 cells); assay: qHTS assay to identify small molecule agonists of the thyroid receptor (TR) signaling pathway (AID 743066; calls by dose curve)
[9] = qHTS assay to identify small molecule antagonists of the estrogen receptor alpha (ER-alpha) signaling pathway - cell viability counter screen (AID 743074; calls by dose curve;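 also: HEK293 cells carrying ER-alpha-UAS-bla reporter stimulated with 17beta-estradiol; nearly all actives have a fitted effect of over 45% in size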; also: potency is read from the fitted curve at half-maximal effect)
[10] = qHTS assay to identify small molecule antagonists of the estrogen receptor alpha (ER-alpha) signaling pathway using the BG1 cell line (AID 743080; calls by dose curve;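 also: BG1 cells stimulated with 17beta-estradiol alongside compound; nearly all actives have a fitted effect of over 25% in size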; also: potency is read from the fitted curve at half-maximal effect)
Method in brief: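 BG1-Luc-4E2 cells (endogenous full-length ER-alpha, 4xERE luciferase) hormone-starved 5 days in charcoal-stripped FBS, plated 4,000/well for 24 h, then compound plus 17beta-estradiol for 21.5 h at 37 C; ONE-Glo luminescence read.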

[11] = qHTS assay to identify small molecule antagonists of the estrogen receptor alpha (ER-alpha) signaling pathway using the BG1 cell line - cell viability counter screen (AID 743081);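 also: compound given together with 17beta-estradiol as the ER stimulus; series mostly up to about 70 µM; nearly all actives have a fitted effect of over 45% in size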
[12] = biological target: Aromatase (Homo sapiens) (UniProt P11511); assay: qHTS assay to identify aromatase inhibitors (AID 743083); also: nearly all actives have a fitted effect of over 55% in size; also: potency is read from the fitted curve at half-maximal effect
Chain of Aromatase (Homo sapiens) (P11511 whole entry, looked up): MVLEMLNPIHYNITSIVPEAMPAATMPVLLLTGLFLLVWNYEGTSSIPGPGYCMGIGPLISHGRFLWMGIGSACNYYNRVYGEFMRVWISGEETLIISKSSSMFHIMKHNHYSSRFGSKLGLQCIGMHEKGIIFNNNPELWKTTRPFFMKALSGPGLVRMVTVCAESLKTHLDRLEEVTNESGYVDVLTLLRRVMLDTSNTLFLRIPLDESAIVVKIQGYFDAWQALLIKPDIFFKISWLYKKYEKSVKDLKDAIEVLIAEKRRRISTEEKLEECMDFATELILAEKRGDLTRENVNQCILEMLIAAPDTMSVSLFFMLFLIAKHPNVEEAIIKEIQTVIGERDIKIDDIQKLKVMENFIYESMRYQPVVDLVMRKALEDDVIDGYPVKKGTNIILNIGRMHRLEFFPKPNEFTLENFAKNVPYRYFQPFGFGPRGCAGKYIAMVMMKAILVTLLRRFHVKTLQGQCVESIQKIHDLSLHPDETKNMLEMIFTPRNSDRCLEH

[13] = qHTS assay for identifying genotoxic compounds that show differential cytotoxicity against isogenic chicken DT40 cell lines with known DNA damage response pathways - Rad54/Ku70 mutant cell line (AID 743015); also: nearly all actives have a fitted effect of over 60% in size; also: potency is read from the fitted curve at half-maximal effect
[14] = biological target: Androgen receptor (Homo sapiens) (UniProt P10275); assay: qHTS assay to identify small molecule agonists of the androgen receptor (AR) signaling pathway using the MDA cell line (AID 743040; also: nearly all actives have a fitted effect of over 20% in size; also: potency is read from the fitted curve at half-maximal effect)
Chain of Androgen receptor (Homo sapiens) (P10275 whole entry, looked up): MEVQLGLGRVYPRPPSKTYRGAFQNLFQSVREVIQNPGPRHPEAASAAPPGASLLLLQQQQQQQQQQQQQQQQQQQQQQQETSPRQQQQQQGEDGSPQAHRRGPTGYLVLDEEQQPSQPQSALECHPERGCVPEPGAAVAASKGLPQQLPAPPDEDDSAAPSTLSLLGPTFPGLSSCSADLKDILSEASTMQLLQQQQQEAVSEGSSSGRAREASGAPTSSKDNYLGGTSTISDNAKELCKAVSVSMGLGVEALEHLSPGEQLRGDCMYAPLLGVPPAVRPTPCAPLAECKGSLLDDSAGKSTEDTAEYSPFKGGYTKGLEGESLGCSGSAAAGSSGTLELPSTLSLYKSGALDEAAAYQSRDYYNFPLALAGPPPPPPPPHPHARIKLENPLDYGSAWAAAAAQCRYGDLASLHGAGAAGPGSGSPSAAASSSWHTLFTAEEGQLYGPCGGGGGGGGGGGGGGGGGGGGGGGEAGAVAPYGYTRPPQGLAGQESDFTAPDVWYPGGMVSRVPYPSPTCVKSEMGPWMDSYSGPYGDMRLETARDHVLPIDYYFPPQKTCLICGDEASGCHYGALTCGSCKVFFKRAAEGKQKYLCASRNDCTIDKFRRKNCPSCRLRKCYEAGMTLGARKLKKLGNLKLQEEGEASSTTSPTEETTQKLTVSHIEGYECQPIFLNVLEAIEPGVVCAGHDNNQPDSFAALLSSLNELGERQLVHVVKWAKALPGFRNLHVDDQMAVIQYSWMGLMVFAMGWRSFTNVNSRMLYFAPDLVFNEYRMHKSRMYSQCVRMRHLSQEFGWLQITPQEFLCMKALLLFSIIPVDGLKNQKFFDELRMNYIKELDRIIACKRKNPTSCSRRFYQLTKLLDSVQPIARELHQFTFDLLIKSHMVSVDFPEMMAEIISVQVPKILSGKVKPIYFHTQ
Method in brief: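 Luminescence from ONE-Glo, read after 30 min at room temperature, reflects MMTV-driven luciferase in MDA-kb2 cells (AR- and GR-responsive). Treatment lasted 16 h at 37C, 0% CO2.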

[15] = biological target: Androgen receptor (Homo sapiens) (UniProt P10275); assay: qHTS assay to identify small molecule antagonists of the androgen receptor (AR) signaling pathway using the MDA cell line (AID 743042; also: nearly all actives have a fitted effect of over 55% in size; also: potency is read from the fitted curve at half-maximal effect)
Method in brief: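 MDA-kb2 cells (human breast carcinoma, stably carrying an MMTV-luciferase reporter responsive to AR and GR) were plated at 3,000 cells/well and preincubated 5 hr at 37C, then given compound plus R1881 agonist for 16 h. ONE-Glo luminescence was read.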

[16] = biological target: Estrogen receptor (Homo sapiens) (UniProt P03372); assay: qHTS assay to identify small molecule agonists of the estrogen receptor alpha (ER-alpha) signaling pathway (AID 743075; calls by dose curve; also: potency is read from the fitted curve at half-maximal effect)
Chain of Estrogen receptor (Homo sapiens) (P03372 whole entry, looked up): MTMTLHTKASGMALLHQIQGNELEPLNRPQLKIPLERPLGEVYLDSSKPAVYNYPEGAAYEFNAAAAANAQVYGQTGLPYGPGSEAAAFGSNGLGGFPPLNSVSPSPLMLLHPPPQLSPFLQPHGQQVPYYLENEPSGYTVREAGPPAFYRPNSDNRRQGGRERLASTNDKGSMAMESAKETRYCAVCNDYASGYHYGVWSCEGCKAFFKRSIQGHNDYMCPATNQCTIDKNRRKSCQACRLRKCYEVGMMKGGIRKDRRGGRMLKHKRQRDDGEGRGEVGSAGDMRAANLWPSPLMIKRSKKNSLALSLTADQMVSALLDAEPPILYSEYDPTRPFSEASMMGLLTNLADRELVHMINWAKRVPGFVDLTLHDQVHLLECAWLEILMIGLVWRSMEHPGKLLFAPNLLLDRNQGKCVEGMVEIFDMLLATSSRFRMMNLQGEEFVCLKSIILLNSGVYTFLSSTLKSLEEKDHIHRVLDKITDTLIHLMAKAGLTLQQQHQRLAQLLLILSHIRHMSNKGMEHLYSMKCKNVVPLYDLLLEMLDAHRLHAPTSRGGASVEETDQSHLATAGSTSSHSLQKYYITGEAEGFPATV

[17] = biological target: Estrogen receptor (Homo sapiens) (UniProt P03372); assay: qHTS assay to identify small molecule agonists of the estrogen receptor alpha (ER-alpha) signaling pathway using the BG1 cell line (AID 743079); also: nearly all actives have a fitted effect of over 20% in size; also: potency is read from the fitted curve at half-maximal effect
[18] = biological target: Estrogen receptor (Homo sapiens) (UniProt P03372); assay: qHTS assay to identify small molecule antagonists of the estrogen receptor alpha (ER-alpha) signaling pathway (AID 743069; active = well fitted curve in the direction sought with a large enough effect in the signal ratio in the repeat runs, not every such curve was filed as active; inconclusive = weak or mixed curves, or effect the other way; inactive = no such curve, though single readings can be large or run the other way; the % refers to the signal ratio)
Method in brief: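 Estradiol-stimulated ER-alpha-UAS-bla HEK293 cells, 18 hr compound exposure at 37C. LiveBLAzer B/G substrate, 2 hr RT, fluorescence read.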

[19] = biological target: Androgen receptor (Homo sapiens) (UniProt P10275); assay: qHTS assay to identify small molecule agonists of the androgen receptor (AR) signaling pathway (AID 743036; active = well fitted activation curve with a large enough effect in the signal ratio in the repeat runs, with a control signal flat, not every such curve was filed as active; inconclusive = weak or mixed curves, or effect the other way; inactive = no such curve, though single readings can be large or run the other way; the % refers to the signal ratio; also: potency is read from the fitted curve at half-maximal effect)
Method in brief: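 Agonist activity was scored by beta-lactamase reporter fluorescence in stably transfected HEK293 cells exposed to compounds for 16 h at 37C and 5% CO2. Substrate loading took 2 h at room temperature.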

[20] = biological target: Androgen receptor (Homo sapiens) (UniProt P10275); assay: qHTS assay to identify small molecule antagonists of the androgen receptor (AR) signaling pathway (AID 743035; active = well fitted inhibition curve with a large enough effect in the signal ratio in the repeat runs, not every such curve was filed as active; inconclusive = weak or mixed curves, or effect the other way; inactive = no such curve, though single readings can be large or run the other way; the % refers to the signal ratio)
Method in brief: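 HEK293 cells stably carrying a UAS-driven beta-lactamase reporter (AR-UAS-bla GripTite) were plated for 4 h at 37C, then given compound and the agonist R1881 and incubated 16 h. Reporter activity was read by LiveBLAzer B/G FRET fluorescence after 2 h at room temperature.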

Measured: Potency

CC(c1ccc(O)cc1)c1ccc(O)cc1
not listed: [13] | [14] | [15] | [16] | [17] | [18] | [19] | [20]
inactive: all other assays above

Clc1ccc(CO/N=C(\Cn2ccnc2)c2ccc(Cl)cc2Cl)c(Cl)c1
active: [2] 13.3 µM | [3] 26.6 µM | [13] 21.1 µM | [10] 11.9 µM | [12] 2.66 µM
inactive: [1] | [4] | [5] | [11]

CC(C)(O)c1cnn2c(-c3ccc(F)c(-c4c(F)cccc4C#N)c3)cnc2n1
inactive: [1] | [4] | [14] | [15] | [8] | [9] | [11]
active: [2] 48.6 µM | [3] 30.6 µM | [12] 54.5 µM

CCCCOCN(C(=O)CCl)c1c(CC)cccc1CC
active: [2] 8.63 µM | [3] 9.69 µM | [15] 54.5 µM | [7] 61.1 µM | [12] 61.1 µM
inactive: [1] | [14] | [5] | [9] | [16] | [10] | [11]

O=[N+]([O-])O.O=[N+]([O-])O.[Cd]
inactive: [1] | [5] | [9] | [12]
active: [2] 43.3 µM | [3] 27.3 µM | [13] 61.1 µM

CC1CCC(C(C)C)C(OC(=O)c2ccccc2N)C1 (stereo not drawn)
inactive and 60.3 µM (active): [12]
active: [13] 26.6 µM | [16] 7.56 µM [inconclusive] and 6.82 µM [inconclusive] | [17] 3.35 µM and 2.69 µM
inactive: [1] | [3] | [4] | [5] | [8] | [9] | [10] | [11]
23.7 µM (active) and inactive: [2]

BrC(Br)C(Br)(Br)Br
active: [6] 24.5 µM | [7] 19.4 µM | [12] 61.5 µM
not listed: [4] | [10] | [14] | [15] | [18] | [19] | [20]
inactive: all other assays above

CC(=O)OC1(c2ccccc2)CCN(CCc2ccccc2)CC1
inactive: [1] | [4] | [8] | [9] | [11] | [12]
active: [2] 4.43 µM | [3] 4.43 µM | [6] 31.4 µM | [7] 55.8 µM

CC(C)Oc1cccc(NC(=O)c2ccccc2C(F)(F)F)c1
active: [2] 15.4 µM | [3] 15.4 µM | [13] 30.6 µM
inactive: [1] | [4] | [8] | [18] | [16] | [17] | [10]

Oc1c(Br)c(Br)c(Br)c(Br)c1Br
inactive: [1] | [2] | [3] | [13] | [19] | [14] | [5] | [15] | [16] | [11]

CC(=O)[O-].[Tl+]
inactive: [1] | [8] | [11]
active: [2] 2.75 µM | [3] 1.73 µM | [13] 1.73 µM | [12] 61.5 µM

CCCCCCCCCC[N+](C)(C)CCCCCCCCCC
inactive: [16] | [11]
active: [1] 24.5 µM | [2] 668 nM and 433 nM | [3] 841 nM and 433 nM | [4] 16.9 µM and 19.5 µM | [5] 24.8 µM and 30.6 µM | [6] 5.96 µM and 12.2 µM | [7] 5.96 µM and 9.69 µM | [9] 10.7 µM and 38.9 µM | [10] 33.5 µM | [12] 13.3 µM and 24.3 µM

CCC(C)c1cc([N+](=O)[O-])cc([N+](=O)[O-])c1OC(=O)C=C(C)C (stereo not drawn)
inactive: [1] | [14] | [8] | [9] | [11]
active: [2] 21.7 µM | [3] 27.3 µM | [13] 19.3 µM | [7] 21.7 µM | [12] 48.6 µM

Fc1cccc(Cl)c1CCl
not listed: [2] | [14] | [15] | [18] | [19] | [20]
inactive: all other assays above

FC(Cl)(Cl)Cl
active: [19] 12.3 µM | [14] 1.36 µM
not listed: [1] | [10] | [16] | [17] | [18]
inactive: all other assays above

O=c1oc2ccccc2c(O)c1Cc1c(O)c2ccccc2oc1=O
active: [7] 11.4 µM
not listed: [1] | [9] | [10] | [16] | [17] | [18]
inactive: all other assays above
